Screening results: PubChem, Center for Chemical Genomics, University of Michigan
Only a selection was taken, and hits are over-represented in it overall.
Dicer processing: blocks human Dicer maturation of pre-miR-21. AID 1347074. 47,000 compounds, 6% hits. Q9UPY3. cat-ELCCA pre-miR-21 Dicer processing, chemiluminescence; active compounds read high. z-score at 25 µM; in the data active = z-score above about 3, passing the limit was not always enough;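 note: plate controls were vehicle for no effect and no enzyme for full effect; higher signal means more uncleaved substrate so more Dicer inhibition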
* = called active by the depositor.

SMILES	Dicer processing
Cc1ccc(S(=O)(=O)NC(=O)NC2Cc3ccccc3C2)cc1	0.01
O=S(=O)(Nc1ccccc1N1CCOCC1)c1ccc(-c2ccccn2)s1	4.8*
COc1ccccc1C1Nc2c(C)cccc2-c2cc(C)nn21 (stereo unspecified)	3.9*
COc1ccc(-c2nnc(-c3sc4ccccc4c3Cl)o2)cc1	0.59
S=c1[nH]nc(NC2CCCCC2)s1	0.77
COc1ccc(C(Nc2ccccn2)c2ccc3ccc(C)nc3c2O)cc1OC (stereo unspecified)	0.29
COC(=O)Cc1nc(NC(=O)C2CCC2C(=O)O)sc1C (stereo unspecified)	3.3*
COc1ccc(OC/C(N)=N/OC(=O)CO/N=C(\C)c2ccc(Cl)cc2)cc1	-4.3
CCc1c(O)c(C(C)=O)c(=O)n(-c2ccccc2)c1-c1ccccc1	-0.16
O=C(NNc1cccc(C(F)(F)F)n1)c1c(F)cccc1F	1.5
CN(C)/C=C1\SCc2ccccc2C1=O	-1.5
CC1=C(C(=O)OC(C)C)C(c2coc3ccc(C)cc3c2=O)C2=C(CC(C)(C)CC2=O)N1 (stereo unspecified)	-1.2
CC1=C(C(=O)OCCOC(C)C)C(c2ccccn2)C2=C(CC(C)(C)CC2=O)N1 (stereo unspecified)	0.87
c1cc(-c2nc3ccccc3[nH]2)nc(-c2nc3ccccc3[nH]2)c1	-0.51
C=CCN(c1ccccc1C1=N/C(=C\c2cccc(Cl)c2)C(=O)O1)S(=O)(=O)c1ccc(C)cc1	2.4
CC(C)n1cc(-c2noc(-c3cccs3)n2)c(=O)n(Cc2ccccc2)c1=O	3.1*
CSc1c(C#N)c(N)nc2sc(C(=O)c3ccc(OC(F)F)cc3)c(N)c12	-3.4
O=C(c1ccccc1Br)N(Cc1cccs1)C1CCS(=O)(=O)C1 (stereo unspecified)	3.9*
Cn1c(-c2ccccc2)cnc1NCc1ccccc1O	1.9
CCOCCOC(=O)C1=C(C)NC2=C(C(=O)CC(c3ccc(Cl)cc3)C2)C1c1ccc(F)cc1 (stereo unspecified)	4.2*
COCCCN1C(=O)C(=O)/C(=C(\O)c2ccc3c(c2)CC(C)O3)C12C(=O)N(C)c1ccccc12 (stereo unspecified)	0.99
COc1cc(C(=O)c2cc(Cl)ccc2N)ccc1O	3.8*
O=C(O)c1cccc(N2C(=O)C3C4C=CC(CC4)C3C2=O)c1 (stereo unspecified)	2
C=CCOc1ccc(C2c3c(oc4ccccc4c3=O)C(=O)N2c2nc(C)c(C(=O)OC)s2)cc1 (stereo unspecified)	1.3
COc1ccc(C2=NN3C(C2)c2ccccc2OC3c2ccc(C)cc2)cc1OC (stereo unspecified)	21
SMILES	Dicer processing
N#Cc1c(NC(=O)c2ccccc2)sc2c1CCCCC2	3.2*
COCCNC(=O)c1cnn2c1NC(c1ccc(Br)cc1)CC2C(F)(F)F (stereo unspecified)	4.3*
CN(CCCc1nc2ccccc2[nH]1)S(=O)(=O)c1ccc(Cl)cc1	-0.2
Cc1cc(C)c2c(C)nn(-c3ccc(Br)cc3)c2n1	-0.29
Cc1ccc(F)cc1NC(=O)Nc1nnc(C2CC2)s1	-0.76
COC(=O)c1cc(-c2ccc(S(=O)(=O)N3CCOCC3)cc2)c(C(F)(F)F)s1	-1.4
COc1ccc(C2SCCN2S(=O)(=O)c2cccc(C)c2)cc1 (stereo unspecified)	6.2*
COc1oc(-c2cccc(C)c2)nc1C(F)(F)F	3.6*
O=C1CCCC2=C1C(c1ccccc1F)c1c([nH]n(-c3ccccc3)c1=O)N2 (stereo unspecified)	0.13
Cc1cc(C)nc(NS(=O)(=O)c2ccc(NC(=O)Nc3cscc3-c3ccccc3)cc2)n1	7.3
c1cc2nncn2nc1N1CCSCC1	-0.89
Cc1c(Cl)cccc1N1C(=O)C2C(c3ccccc3)OC3(C(=O)c4ccccc4C3=O)C2C1=O (stereo unspecified)	0.46
CCc1ccccc1N1CC(O)=C(c2nc3ccccc3c(=O)[nH]2)C1=N	4.9*
CCOC(=O)C(NC(=O)c1ccccc1Cl)(Nc1ccc(C)cn1)C(F)(F)F (stereo unspecified)	3*
O=C1NCCCCC1NS(=O)(=O)c1cccs1 (stereo unspecified)	-0.93
COC(=O)/C=C(/c1ccccc1)n1cnc2ccccc21	-0.98
CCOc1cc(C2C(C(=O)OC)=C(C)NC3=C2C(=O)c2ccccc23)cc(Cl)c1O (stereo unspecified)	2.9
Cn1nnnc1SCC(=O)N1CCN(S(=O)(=O)c2ccccc2)C1	0.44
CSc1sc(Br)c2c1/C(=N/OC(C)=O)CC(C)(C)C2	-0.39
Cn1c(=O)c2c(ncn2CC(=O)NCc2ccc3c(c2)OCO3)n(C)c1=O	6.6*
COc1ccc(Br)cc1C1CC(=O)c2c(ccc3ccccc23)N1 (stereo unspecified)	3.3*
COc1ccc(CCN2C(=O)CSC2=Nc2c(Br)cc(F)cc2Br)cc1OC	-0.01
O=C(O)Cn1c(=O)oc2ccccc21	0.55
CCN(c1nc(C)cc(OC)n1)S(=O)(=O)c1ccc(C)cc1	2.1
CCOC(=O)Nc1cc(C(=O)OC)ccc1C(=O)OC	2.1
SMILES	Dicer processing
O=C(O)CC(C(=O)O)c1c[nH]c2ccccc12 (stereo unspecified)	0.21
CC(C)(C)C(=O)NC(=S)Nc1cccc(C(F)(F)F)c1	-0.2
CC1=Nc2ccc(C)cc2C1(C)C	-0.12
Clc1ccc(CSc2nc3ccccc3[nH]2)cc1	-0.16
Cc1cc(-c2csc(=N)n2-c2c(F)cccc2F)ccc1Cl	0.82
O=C(OCc1ccccc1)C1=NNC2(CC(=O)N(c3ccc(Cl)cc3)C2=O)C1 (stereo unspecified)	1.1
COc1ccc(C2C3=C(CC(C)(C)CC3=O)Nc3cc4c(cc32)OCO4)cc1 (stereo unspecified)	6.2*
Fc1ccc2[nH]c(CN3CCN(c4ccccn4)CC3)cc2c1	0.68
CSC1=NCN(CCCO)CN1	0.86
NC(=O)CN1C(C(=O)c2ccccc2)=C(N2CCOCC2)c2ccccc2S1(=O)=O	0.95
CN(C)Cc1coc2ccccc2c1=O	-0.56
CSc1nn(-c2ccccc2)cc1/C(N)=N/OC(=O)Nc1ccccc1	3.7
Cc1[nH]nc2c1C1(CCCCC1)C(C#N)=C(N)O2	-4.7
Cn1c(=O)c([N+](=O)[O-])c(O)c2ccccc21	1.5
CCc1ccccc1CSc1nc(C)cc(C)c1C#N	0.42
CCCCc1c(C)nc2nc(C)[nH]n2c1=O	-0.69
c1ccc(-c2nn3c(-c4ccccc4)nnc3c3ccccc23)cc1	4.5*
CCOC(=O)c1c(NC(=O)Nc2ccc(C)cc2)sc2c1CCN(C)C2	2.1
CCN1C(=O)C(O)(CC(=O)c2cccnc2)c2ccccc21 (stereo unspecified)	20
O=C1CS/C(=N/N=C/c2ccn[nH]2)N1	-0.26
COc1ccc(S(=O)(=O)N2CCN(S(=O)(=O)c3ccc(Cl)cc3)CC2)cc1	0.66
O=C(CC1SCCNC1=O)Nc1ccc2c(c1)OCO2 (stereo unspecified)	-0.95
Cc1nc(N)sc1-c1csc(Nc2ccc(Br)cc2)n1	-1.6
COCCCN=C1NC(=O)C(CC(=O)Nc2cc(Cl)ccc2Cl)S1 (stereo unspecified)	2
COc1ccc2sc(/C=C/c3ccc4c(c3)OCO4)[n+](C)c2c1	1.5
SMILES	Dicer processing
O=S(=O)(Nc1ccc2oc(-c3ccc(Cl)cc3)nc2c1)c1ccccc1	4*
c1ccc2c(c1)nc(NCc1ccncc1)n2CCN1CCOCC1	2.5
Cc1ccccc1OCc1nc(C#N)c(N2CC(C)OC(C)C2)o1 (stereo unspecified)	0.49
CC(=O)Nc1nc([N+](=O)[O-])n(-c2ccccc2)n1	0.38
N#Cc1c(-c2ccccc2)nc(SCc2ccccc2)[nH]c1=O	0.36
C(/C=C/C=C/Nc1ccccc1)=Nc1ccccc1	0.52
CC1(C)CC(=O)C2=C(C1)NC1=C(C(=O)c3ccccc31)C2c1ccc([N+](=O)[O-])o1 (stereo unspecified)	5.5*
COc1ccc(-c2csc(Nc3ccc(N(C)C)cc3)n2)cc1	0.27
Cn1c(=O)c2c(nc(N3CCCCC3)n2Cc2ccc(Cl)cc2)n(C)c1=O	0.07
Cc1cc(-c2nnc(SCC(=O)c3ccc(C(C)(C)C)cc3)o2)no1	-1.1
Cc1cccc(C)c1NC(=S)N(CCC#N)C1CCCCC1	-0.56
